Measured values reported in PubChem BioAssay (Tox21).
A number with no mark means an inactive call. The call rests on the fitted dose curve.

The molecules below were run against Acetylcholinesterase (Homo sapiens) (UniProt P22303) (assay: Acetylcholinesterase (AChE) small molecule antagonists: enzyme-based qHTS assay (AID 1347397; further: nearly all actives have a fitted effect of over 55% in size)). Conditions: Potency: AChE enzyme activity inhibition; outcome: AChE enzyme activity inhibition; series mostly up to 115 µM; activity change, negative = inhibition: at the top concentration.
Chain of Acetylcholinesterase (Homo sapiens) (P22303 whole entry, looked up): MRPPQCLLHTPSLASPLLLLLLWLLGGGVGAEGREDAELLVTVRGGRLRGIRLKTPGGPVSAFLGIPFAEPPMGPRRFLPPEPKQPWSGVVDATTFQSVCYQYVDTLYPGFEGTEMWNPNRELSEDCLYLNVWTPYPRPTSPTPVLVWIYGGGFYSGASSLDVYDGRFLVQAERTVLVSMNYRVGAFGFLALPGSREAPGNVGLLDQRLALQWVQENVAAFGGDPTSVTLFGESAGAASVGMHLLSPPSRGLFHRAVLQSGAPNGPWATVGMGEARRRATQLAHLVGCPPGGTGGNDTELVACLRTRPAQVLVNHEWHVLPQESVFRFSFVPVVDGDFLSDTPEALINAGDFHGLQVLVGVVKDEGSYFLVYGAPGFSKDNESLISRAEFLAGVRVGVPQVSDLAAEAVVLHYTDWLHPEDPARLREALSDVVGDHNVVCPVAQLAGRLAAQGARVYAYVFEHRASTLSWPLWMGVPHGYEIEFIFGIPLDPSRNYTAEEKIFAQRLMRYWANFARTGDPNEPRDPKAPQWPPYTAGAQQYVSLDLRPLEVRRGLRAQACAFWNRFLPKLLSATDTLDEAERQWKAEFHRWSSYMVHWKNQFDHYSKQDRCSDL
From the text: National Center for Advancing Translational Sciences [NCATS]
Division of Preclinical Innovation [DPI]
U.S. Environmental Protection Agency [EPA]
National Institutes of Environmental Health Sciences [NIEHS]
National Toxicology Program [NTP]
U.S. Food and Drug Administration [FDA]
Acetylcholinesterase (AChE) is the primary cholinesterase in the body that hydrolyzes a key neurotransmitter, acetylcholine. Inhibition of AChE activity can lead to neurotoxicity. The known inhibitors include organophosphorous pesticides (OP), chemical warfare agents, drugs, and various phytochemicals.
An enzyme-based assay with the recombinant human AChE and Amplite Colormetric acetylcholinesterase assay kit (AAT Bioquest, Sunnyvale, CA) was used to evaluate the chemicals in the Tox21 10K library that inhibit AChE activity. The assay uses 5, 5-dithiobis-(2-nitrobenzoic acid) (DTNB) to quantify the thiocholine produced from the hydrolysis of acetylthiocholine by AChE.
Tox21 Assay Protocol Summary:
For the enzyme-based AChE assay, recombinant human AChE (50 mU/mL) in 4 uL/well was dispensed into black, clear-bottom 1536-well plates using a Multidrop Combi dispenser (Thermo Scientific, MA). Then, 23 nL of compound or DMSO (vehicle control) was transferred into the assay plates by a Pintool Station (Wako Automation, CA). The plates were incubated for 30 min at room temperature, followed by the addition of 4 uL of colorimetric detection cocktail solution (DTNB, acetylthiocholine) into each well using a Flying Reagent Dispenser (Beckman Coulter, CA) and then 10 min incubation at room temperature.
On the % scale 0 is the no-effect control and ±100 the full control effect.

Row | Structure (SMILES) | activity change, negative = inhibition
1 | COc1ccc(NS(=O)(=O)c2ccc(N)cc2)nn1 | 1.18% [at 53 µM]
2 | CCCCCCCCc1ccc(Nc2ccc(CCCCCCCC)cc2)cc1 | -1.77% [at 53 µM]
3 | C1COC1 | -0.682%
4 | O=C(O)Cc1ccc(OCCNC[C@H](O)c2ccccc2)cc1 | 2.29% [at 53 µM]
5 | COC(=O)c1cc(S(N)(=O)=O)ccc1OC | 0.593% [at 53 µM]
6 | NC1CCN(c2nc3c(cc2F)c(=O)c(C(=O)O)cn3-c2ccc(F)cc2F)C1 (stereo not given) | -0.239% [at 53 µM]
7 | CCCn1cc[n+](C)c1C | 0%
8 | CCN(CC)c1ccc2c(-c3ccc(S(=O)(=O)O)cc3S(=O)(=O)[O-])c3ccc(=[N+](CC)CC)cc-3oc2c1 | 2.32%
9 | C[N+]1(C)CCCC(OC(=O)C(O)(c2ccccc2)c2ccccc2)C1 (stereo not given) | 0.484% [at 53 µM]
10 | OCCNCc1ccccc1 | 1.82%
11 | Cc1ccsc1/C=C/C1=NCCCN1C | -25% [at 53 µM]
12 | Cn1c(=O)c2c(ncn2CC(=O)O)n(C)c1=O | -1.08% [at 53 µM]
13 | O=c1c(O)c(-c2ccc(O)cc2O)oc2cc(O)cc(O)c12 | -18.8%
14 | O=S(=O)(O)c1ccc2cc(O)c(S(=O)(=O)O)cc2c1 | -0.352%
15 | CC(=O)OC(OC(C)=O)c1ccc([N+](=O)[O-])o1 | 0.136%
16 | CC(=O)[C@H]1CC[C@H]2[C@@H]3C=CC4=CC(=O)CC[C@@]4(C)[C@@H]3CC[C@]12C | -0.684% [at 53 µM]
17 | CCCCC | 0.136%
18 | Cc1cc(O)c2c(O)c3c(O)cccc3cc2c1 | 0% [at 53 µM]
19 | CC(C)(O)Cc1ccccc1 | 0.752%
20 | Cc1nc(-c2ccc3c(c2)CCN(CCC2CCC(NC(=O)/C=C/c4ccc(F)cc4)CC2)CC3)no1 (stereo not given) | -9.2% [at 53 µM]

Row | Structure (SMILES) | activity change, negative = inhibition
21 | O=C(O)CCCCCCCCCCCBr | 0.115%
22 | CCCCOC(=O)CCCCC(=O)OCCCC | 0.186%
23 | CC(=O)c1ccc[nH]1 | 0.778%
24 | CN[C@H]1CC[C@@H](c2ccc(Cl)c(Cl)c2)c2ccc(S(N)(=O)=O)cc21 | -17%
25 | OCCN1CCN(CCCN2c3ccccc3Sc3ccc(C(F)(F)F)cc32)CC1 | 1.51% [at 53 µM]
26 | CCCCCCCCSCc1cc(C)c(O)c(CSCCCCCCCC)c1 | -5.16%
27 | NC(=O)c1c(Cl)cccc1Cl | -2.76%
28 | CC[N+](CC)(CC)CCOC(=O)C(C1CCCC1)C1CCCC1 | 0.97% [at 53 µM]
29 | Nc1ccc(N=Nc2ccccc2)c(N)c1 | 10.8%
30 | CC(C)C(O)C(C)(C)CO (stereo not given) | 0.0026%
31 | Oc1ccc(C(O)CNCCCCCCNCC(O)c2ccc(O)c(O)c2)cc1O (stereo not given) | 2.84% [at 53 µM]
32 | O[C@@H](CNC[C@H](O)[C@H]1CCc2cc(F)ccc2O1)[C@@H]1CCc2cc(F)ccc2O1 | -1.81% [at 53 µM]
33 | CC(C)(C)OC(=O)c1ccc(O)cc1 | 1.3%
34 | NC(=O)C1CO1 (stereo not given) | -0.66%
35 | C1CCC(C(CC2CCCCN2)C2CCCCC2)CC1 (stereo not given) | -20.1% [at 53 µM]
36 | COC(=O)CS | 0.136%
37 | O=C(Nc1ccc2c(O)c(N=Nc3ccc(N=Nc4ccc(S(=O)(=O)O)cc4)cc3)c(S(=O)(=O)O)cc2c1)c1ccccc1 | 24%
38 | CCCC(C)C=O (stereo not given) | 2.04%
39 | C1CCC2(CCCCO2)OC1 | 0.235%
40 | COc1cc(C(=O)NC2CCCNC2)cc(OC)c1OC (stereo not given) | 0.27% [at 53 µM]
